# Data published in PubChem BioAssay (Tox21).
# Inconclusive results are not listed. Entries that show only a call come without a potency. A number with no mark means an inactive call. Calls of active or inactive are those of the source. Calls follow the shape of the dose curve; as a rule, active = well fitted cell-killing curve with a large enough effect in the repeat runs; inconclusive = weak or mixed curves, or effect the other way; inactive = flat fitted curve, though single readings scatter.
# How the values were obtained:
# [1] = cAMP Responsive Elements (CRE) small molecule antagonists, cell-based qHTS assay: qHTS cell viability counter screen (AID 2060913); conditions: CRE-bla HEK293T viability, CellTiter-Glo luminescence, 5 h; series mostly up to 92.4 µM; also: nearly all actives have a fitted effect of over 40% in size
# Procedure, shortened: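 Cytotoxicity counter screen multiplexed with the CRE-bla antagonist read: HEK293T cells in DMEM with dialyzed FBS and 25 mM HEPES were treated 3 hrs under 0.25 uM final NKH477, then viability measured by CellTiter-Glo luminescence.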
# [2] = cAMP Responsive Elements (CRE) small molecule agonists, cell-based qHTS assay: qHTS cell viability counter screen (AID 2060914); conditions: CRE-bla HEK293T viability, CellTiter-Glo luminescence, 5 h; series mostly up to 92.4 µM;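 also: viability read after 3 h of compound exposure; nearly all actives have a fitted effect of over 50% in size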
# Procedure, shortened: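 HEK 293T CRE-bla; DMEM + 10% dialyzed FBS, 25 mM HEPES; 18 h pre-incubation; compound 3 h, 37 °C/5% CO2; CellTiter-Glo added after reporter read; luminescence after 30 min RT.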
Structure (SMILES),Potency [1],Potency [2],"viability change, negative = cytotoxic [1]","activity change, negative = cytotoxicity [2]"
CCCCN(CCCC)CCCCCCN(CCCC)CCCC,inactive,inactive,,
Nc1cc([N+](=O)[O-])ccc1O,inactive,inactive,,
O=C1CCCC(=O)O1,inactive,inactive,,
CCO[Si](CCCSSSSCCC[Si](OCC)(OCC)OCC)(OCC)OCC,inactive,inactive,,
O=P(O)(O)C(O)(Cc1cccnc1)P(=O)(O)O,inactive,inactive,,
C[C@@H](N)C(=O)O,inactive,inactive,,
CC(C)=CC(=O)O,inactive,inactive,,
CCN(CC)S(=O)(=O)c1ccc(C(=O)O)cc1,inactive,inactive,,
CCO/C([O-])=N/c1c[n+](N2CCOCC2)no1,inactive,inactive,,
[Cl][In]([Cl])[Cl],inactive,inactive,,
NCCC(O)(P(=O)(O)O)P(=O)(O)O,inactive,inactive,,
CN(C)CC/C=C1/c2ccccc2COc2ccc(CC(=O)O)cc21,inactive,inactive,,
O=c1[nH]cnc2[nH]ncc12,inactive,inactive,,
COc1cc(C(=O)NC2CCCNC2)cc(OC)c1OC (stereo not given),inactive,inactive,,
CC1CC(OC(=O)c2ccccc2O)CC(C)(C)C1 (stereo not given),inactive,inactive,,
CCCCCCCCCCC1CO1 (stereo not given),inactive,inactive,,
CCCCCCOCCO,inactive,inactive,,
Cc1ccc(C)c(S(=O)(=O)O)c1,inactive,inactive,,
CC(C)=CCC/C(C)=C/CC/C(C)=C/CO,inactive,inactive,,
C=CCOC(=O)CCC1CCCCC1,inactive,inactive,,
Cc1cccc(O)c1,inactive,inactive,,
O=C(O)c1ccccc1C(c1ccc(O)cc1)c1ccc(O)cc1,inactive,inactive,,
Cc1cccc2c1ccc1ccccc12,inactive,inactive,,
O=C(O)CN(CCCN(CC(=O)O)CC(=O)O)CC(=O)O,,,0.188% [at 18.9 µM],-8.11% [at 18.9 µM]

Structure (SMILES),Potency [1],Potency [2],"viability change, negative = cytotoxic [1]","activity change, negative = cytotoxicity [2]"
CCOc1cc(NC(C)=O)ccc1C(=O)OC,inactive,inactive,,
C[C@](N)(Cc1ccc(O)c(O)c1)C(=O)O,inactive,inactive,,
CCCC1O[C@@H]2C[C@H]3[C@@H]4CCC5=CC(=O)C=C[C@]5(C)[C@H]4[C@@H](O)C[C@]3(C)[C@]2(C(=O)CO)O1 (stereo not given in full),inactive,inactive,,
c1ccc2c(c1)Oc1ccccc1S2,inactive,inactive,,
NCCNCCNCCN,inactive,inactive,,
CC(C)COC(=O)COc1cc(Cl)c(Cl)cc1Cl,inactive,inactive,,
COC(=O)C1=C(C)NC(C)=C(C(=O)OC)C1c1ccccc1[N+](=O)[O-],inactive,inactive,,
CCCCC(CC)COP(=O)(OCC(CC)CCCC)OCC(CC)CCCC (stereo not given),inactive,inactive,,
CCCCCCCCCCCC(=O)OC,inactive,inactive,,
CCC(C)(CCC(C)C)C(=O)O (stereo not given),inactive,inactive,,
FC(F)(F)/C(=N\OCC1OCCO1)c1ccc(Cl)cc1,inactive,inactive,,
CC1CNCC(C)O1 (stereo not given),inactive,inactive,,
CCNC(=S)NCC,inactive,inactive,,
Oc1ccc2ccccc2c1N=Nc1ccccc1,inactive,inactive,,
CN1C(C(=O)Nc2ccccn2)=C(O)c2sccc2S1(=O)=O,inactive,inactive,,
Cn1cnc2ncnc(N)c21,inactive,inactive,,
OCCN(CCO)CCN(CCO)CCO,inactive,inactive,,
CC(=O)Nc1ccc(CC(=O)O)cc1,inactive,inactive,,
NC(CSCC(=O)O)C(=O)O (stereo not given),inactive,inactive,,
COc1ccc2cccc(CCNC(C)=O)c2c1,inactive,inactive,,
C#CC(O)CCC (stereo not given),inactive,inactive,,
CCN(CC)C(=O)/C(C#N)=C/c1cc(O)c(O)c([N+](=O)[O-])c1,inactive,inactive,,
C[n+]1c2cc(N)ccc2cc2ccc(N)cc21 (tested in a mixture with another compound),inactive,inactive,,
CCOc1ccccc1OCC,inactive,inactive,,

Structure (SMILES),Potency [1],Potency [2],"viability change, negative = cytotoxic [1]","activity change, negative = cytotoxicity [2]"
CCN1CCN(C(=O)N[C@@H](C(=O)N[C@@H]2C(=O)N3C(C(=O)O)=C(CSc4nnnn4C)CS[C@H]23)c2ccc(O)cc2)C(=O)C1=O,inactive,inactive,,
C=C(C)c1ccccc1,inactive,inactive,,
C1CN(SSN2CCOCC2)CCO1,inactive,inactive,,
Cc1ccc(C(C)C)c(O)c1,inactive,inactive,,
C[Si](C)(C)O[Si](C)(C)C,inactive,inactive,,
Cc1cc(N)c2cc(NC(=O)Nc3ccc4nc(C)cc(N)c4c3)ccc2n1,inactive,inactive,,
CN(C)C(=O)COC(=O)Cc1ccc(OC(=O)c2ccc(N=C(N)N)cc2)cc1,inactive,inactive,,
O=C1[C@H](CC[C@H](O)c2ccc(F)cc2)[C@@H](c2ccc(O)cc2)N1c1ccc(F)cc1,inactive,inactive,,
O=[N+]([O-])c1ccc(O)cc1,inactive,inactive,,
CCC(O)OCCCOC (stereo not given),inactive,inactive,,
Cc1sccc1Br,inactive,inactive,,
Oc1ccccc1F,inactive,inactive,,
O=Cc1ccc(C(=O)O)cc1,inactive,inactive,,
CC(CN)CCCN (stereo not given),inactive,inactive,,
O=C(CN1CCNCC1)NC1CCCCC1,inactive,inactive,,
CO[Si](CCCS)(OC)OC,inactive,inactive,,
Cc1ccc(S(N)(=O)=O)cc1,inactive,inactive,,
OC1OCCOC1O (stereo not given),inactive,inactive,,
S=C(SSSSSSC(=S)N1CCCCC1)N1CCCCC1,,,6.65% [at 18.9 µM],-4.69% [at 18.9 µM]
Nc1nc2c(ncn2CCC(CO)CO)c(=O)[nH]1,inactive,inactive,,
CCCCCC(=O)OCC,inactive,inactive,,
NS(=O)(=O)c1ccc(N2CCCCS2(=O)=O)cc1,inactive,inactive,,
CC(C)(C)Cl,inactive,inactive,,
Clc1ccc(C(Cn2ccnc2)OCc2ccc(Sc3ccccc3)cc2)c(Cl)c1 (stereo not given),inactive,inactive,,

Structure (SMILES),Potency [1],Potency [2],"viability change, negative = cytotoxic [1]","activity change, negative = cytotoxicity [2]"
CCCCCCOC(C)=O,inactive,inactive,,
C1CCCCC1,inactive,inactive,,
O=C1OC(=O)C2C3C=CC(C3)C12 (stereo not given),inactive,inactive,,
CN=C(NC#N)NCCSCc1nc[nH]c1C,inactive,inactive,,
CCOC(=O)OC(C)OC(=O)[C@@H]1N2C(=O)[C@@H](NC(=O)[C@H](N)c3ccccc3)[C@H]2SC1(C)C (stereo not given in full),inactive,inactive,,
CCNC(=O)C1CC(C)CCC1C(C)C (stereo not given),inactive,inactive,,
O=c1[nH]cccc1O,inactive,inactive,,
C1CN(CCOCCN2CCOCC2)CCO1,inactive,inactive,,
NS(=O)(=O)c1ccc(C(=O)O)cc1,inactive,inactive,,
C1CCC2OC2C1 (stereo not given),inactive,inactive,,
C=CCOC(=O)C(=C)C,inactive,inactive,,
CCN1CC(CCN2CCOCC2)C(c2ccccc2)(c2ccccc2)C1=O (stereo not given),inactive,inactive,,
CC(=O)OC(C)(C)Cc1ccccc1,inactive,inactive,,
Cc1nc2n(c(=O)c1CCN1CCC(c3noc4cc(F)ccc34)CC1)CCC[C@H]2O,,,2.27% [at 18.9 µM],4.41% [at 18.9 µM]
CCCCCCC=O,inactive,inactive,,
C/C=C/C(=O)CCCC,inactive,inactive,,
C[C@@H]1O[C@@H](OC[C@H]2O[C@@H](Oc3c(-c4ccc(O)c(O)c4)oc4cc(O)cc(O)c4c3=O)[C@H](O)[C@@H](O)[C@@H]2O)[C@H](O)[C@H](O)[C@H]1O,inactive,inactive,,
CCCC(=O)Nc1ccc(O)c(C(C)=O)c1,inactive,inactive,,
Cc1c(OCC(F)(F)F)ccnc1CS(=O)c1nc2ccccc2[nH]1 (stereo not given),inactive,inactive,,
ClC1=C(Cl)C(Cl)(Cl)C(Cl)=C1Cl,inactive,inactive,,
C=Cc1ccc(OC(C)=O)cc1,inactive,inactive,,
CCOc1ccccc1O[C@H](c1ccccc1)[C@H]1CNCCO1,inactive,inactive,,
CCC(=O)OCCOc1ccccc1,inactive,inactive,,
CCC(C)OC(=O)N1CCCCC1CCO (stereo not given),inactive,inactive,,

Structure (SMILES),Potency [1],Potency [2],"viability change, negative = cytotoxic [1]","activity change, negative = cytotoxicity [2]"
Cc1ccc(Cl)c(Nc2ccccc2C(=O)O)c1Cl,inactive,inactive,,
C[C@]12C(=O)OC(=O)[C@H]1[C@H]1C=C[C@@H]2C1,inactive,inactive,,
CCOC(=O)C(O)c1ccccc1 (stereo not given),inactive,inactive,,
CC(C)(Oc1ccc(C2CC2(Cl)Cl)cc1)C(=O)O (stereo not given),inactive,inactive,,
CCCCCCCCO,inactive,inactive,,
CCCCCSCCCCC,inactive,inactive,,
Nc1ccc([N+](=O)[O-])c(N)c1,inactive,inactive,,
CNCC[C@H](Oc1cccc2ccccc12)c1cccs1,inactive,inactive,,
NNCCc1ccccc1,inactive,inactive,,
CCOC(=O)CC(=O)C(=O)OCC,inactive,inactive,,
COCCCOCCCOC,inactive,inactive,,
CC1=CCC(C(C)C)C=C1 (stereo not given),inactive,inactive,,
COCCCC/C(=N\OCCN)c1ccc(C(F)(F)F)cc1,inactive,inactive,,
CCCC(O)C(O)CO (stereo not given),inactive,inactive,,
Cc1ccc(/C=N/n2c(-c3ccccc3)csc2=S)cc1,inactive,inactive,,
CCOC(=O)N1CCC(=C2c3ccc(Cl)cc3CCc3cccnc32)CC1,inactive,inactive,,
CC1COc2ccccc2N1 (stereo not given),inactive,inactive,,
COCCOCCOC,inactive,inactive,,
CCN(CC)CCCN(c1ccccc1)C1Cc2ccccc2C1,inactive,inactive,,
COCC(C)N (stereo not given),inactive,inactive,,
O=C(O)CNC(=O)c1ccc(CO)o1,inactive,inactive,,
CN1CCN2c3ccccc3Cc3ccccc3C2C1 (stereo not given),inactive,inactive,,
CC(C)c1ccccc1C(C)C,inactive,inactive,,
COc1cc2ncnc(Nc3ccc(F)c(Cl)c3)c2cc1OCCCN1CCOCC1,inactive,inactive,,
